Consider 16 compounds from PubChem BioAssay.

Molecules are shown by their SMILES. Activity calls are given as the source filed them. Unless noted, no rule for the calls is given here.

Test [1] relates to XIP peptide (Xip251-270) binding. In words: XIP fragment 251-270 binding compounds – biochemical, small-molecule microarray, fluorescence 635/667 nm, 0.1 µg/mL protein, primary screen (AID 1182). Particulars: fluorescent protein binding, 635 nm, higher = more signal, called active from +8 up or from −8 down.
A further test relates to XIP peptide (Xip251-270). In words: compounds binding XIP fragment 251-270 – biochemical, small-molecule microarray, fluorescence 635/667 nm, 0.5 µg/mL protein, primary screen (AID 1183). Particulars: fluorescence 635 nm, higher = more signal.
Test [2] in a line: blood-stage malaria parasite viability loss – strain 3D7, DAPI fluorescence, 100 nL, primary screen (AID 1184).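 Also: parasites grown inside human red blood cells in medium with human serum.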 Particulars: P. falciparum 3D7 growth, 3 d, higher = more signal.
The target in test [3] is Homeobox protein Hox-A13 (Mus musculus) (UniProt Q62424). In words: disruptors of Hoxa13 oligonucleotide interaction – biochemical, fluorescence polarization, labeled oligonucleotide, primary screen (AID 1185). Particulars: Hoxa13:DNA binding, 15 min, higher = more signal, called active from +8 up or from −8 down. On the technique in general: Polarisation of emitted light reports the rotation of a fluorescent probe.

A short description of test [4]: blockers of DNA damage checkpoint Chk1 activation – imaging, HeLa, hydroxyurea, phospho-Chk1 antibody, percent positive cells, primary screen (AID 1186). Particulars: hydroxyurea-induced phospho-Chk1 immunofluorescence imaging, higher = more signal.
The nature of test [5]: blockers of DNA damage checkpoint Chk1 activation – imaging, HeLa, hydroxyurea, phospho-Chk1 nuclear intensity, primary screen (AID 1187). Particulars: hydroxyurea-induced phospho-Chk1 immunofluorescence imaging, higher = more signal.

Homeobox protein Hox-A13 (Mus musculus), sequence (Q62424 whole entry, looked up): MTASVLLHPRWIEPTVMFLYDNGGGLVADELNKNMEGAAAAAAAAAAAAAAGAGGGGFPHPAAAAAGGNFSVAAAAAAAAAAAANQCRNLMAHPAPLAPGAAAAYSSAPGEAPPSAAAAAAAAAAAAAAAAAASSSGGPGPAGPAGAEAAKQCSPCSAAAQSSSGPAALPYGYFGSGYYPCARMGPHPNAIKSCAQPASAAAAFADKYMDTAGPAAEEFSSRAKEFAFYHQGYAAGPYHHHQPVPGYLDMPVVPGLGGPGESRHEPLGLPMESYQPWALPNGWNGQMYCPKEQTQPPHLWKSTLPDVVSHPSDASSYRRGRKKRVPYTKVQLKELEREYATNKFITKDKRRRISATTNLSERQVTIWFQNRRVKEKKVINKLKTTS

For `CC(C)C(=C=CC[C@@H](O)c1ccccc1OCCO)C[C@@H](O)c1cc(Cl)cc(Cl)c1O`, the composite z-score in test [1] was 1.25 (inactive); in the test on XIP peptide (Xip251-270) it was 0.748. Further, the z-score in test [2] was -1.39; in test [3] it was -3.09 (inactive); in test [4], -0.059 (inactive); in test [5] it was 0.189 (inactive).

As for `COc1cc(OC)c(C(O)C2C=CC3C(=O)N(c4ccccc4)C(=O)C3N2Nc2ccccc2F)cc1Br` (stereo unspecified), the composite z-score in test [1] is 0.166 (inactive); in the test on XIP peptide (Xip251-270), 0.758. For the same compound, the z-score in test [2] is 1.74; in test [3], -1.47 (inactive); in test [4] it was 0.195 (inactive); in test [5] it was -0.0782 (inactive).

With `COCCOC(=O)N1C(=O)[C@@]2(c3cc(C#CCC(C(=O)OC)C(=O)OC)ccc31)[C@H](C(N)=O)[C@H]1C(=O)O[C@H](c3ccccc3)[C@H](c3ccccc3)N1[C@@H]2c1ccc(OCCO)cc1`, the composite z-score in test [1] was 0.572 (inactive); with XIP peptide (Xip251-270), 0.813. Further, the z-score in test [2] was -2.07; in test [3], -0.183 (inactive); in test [4], -0.153 (inactive); in test [5], 0.0973 (inactive).

Consider `COC(=O)C1=CC(CCCO)=CC(c2ccc(CN3CCCC3)cc2)N(Cc2sc3ccccc3c2Cl)C=C1C(=O)OC` (stereo unspecified), for which the values for the composite z-score (in test [1]; in the test on XIP peptide (Xip251-270)) were 4.74 (inactive) and 0.916, respectively. In addition, the z-score in test [2] was -1.95; in test [3] it was -1.23 (inactive); in test [4], -0.438 (inactive); in test [5], -0.402 (inactive).

For `CC(C)(C)N1CC=CC23O[C@@H]4/C=C\CCCOC(=O)C4[C@H]2C(=O)N(CCCCCCO)[C@@H]3C1=O` (stereo partly specified), the results for the composite z-score (in test [1]; with XIP peptide (Xip251-270)) were 0.956 (inactive) and 0.346, respectively. Moreover, the z-score in test [2] is -0.136; in test [3] it was -4.63 (inactive); in test [4], 0.114 (inactive); in test [5], 1.32 (inactive).

`COC(=O)[C@H](Cc1ccc(O)cc1)N1CC2=CCCC=C[C@@H]2[C@H]1[C@H](O)Cc1ccccc1`: the composite z-score was -0.0324 (inactive) in test [1] and 0.419 in the test on XIP peptide (Xip251-270). Also, the z-score in test [2] was -1.63; in test [3], -8.16 (active); in test [4], -1.09 (inactive); in test [5] it was -1.18 (inactive).

Take `CC(C)CNC(=O)[C@@H]1c2ccccc2C(=O)N(Cc2ccccc2)[C@H]1c1ccc(CO)cc1`: the composite z-score is 0.906 (inactive) in test [1] and 0.0309 in the test with XIP peptide (Xip251-270). Moreover, the z-score in test [2] was -0.172; in test [3], -1.68 (inactive); in test [4], 0.212 (inactive); in test [5] it was -0.161 (inactive).

On to `COCCOC(=O)N1C(=O)[C@@]2(c3cc(C#CC4(O)CCCCCC4)ccc31)[C@H](c1ccc(OCCO)cc1)N1[C@H](c3ccccc3)[C@H](c3ccccc3)OC(=O)[C@H]1[C@@H]2C(=O)N1CCCCCCC1`, for which the composite z-score in test [1] is 0.662 (inactive); in the test on XIP peptide (Xip251-270), 0.743. Moreover, the z-score in test [2] was -2.43; in test [3], -13.3 (active); in test [4] it was -0.0238 (inactive); in test [5], 0.222 (inactive).

With `CCOC(=O)C[C@H]1[C@H](OC(=O)c2ccc(-c3ccccc3)cc2)[C@@H](NC(=O)c2ccc3ccccc3c2)c2cc(OCCCO)ccc2N1C(=O)c1ccccc1`, the composite z-score was 0.377 (inactive) in test [1] and -0.0506 with XIP peptide (Xip251-270). Besides, the z-score is -0.633 in test [2], -1.35 (inactive) in test [3], 0.0034 (inactive) in test [4] and 0.241 (inactive) in test [5].

As for `CCOC(=O)C[C@H]1[C@H](OC(=O)c2ccc(-c3ccccc3)cc2)[C@@H](NC(=O)CC(C)C)c2cc(OCCCO)ccc2N1C(=O)Cc1ccc(OC)cc1`, the composite z-score in test [1] was 0.364 (inactive); in the test on XIP peptide (Xip251-270), -0.0598. Moreover, the z-score is -0.0881 in test [2], -2.68 (inactive) in test [3], 0.568 (inactive) in test [4] and 0.254 (inactive) in test [5].

For `Cc1ccc(F)cc1S(=O)(=O)N[C@@H]1CCN(Cc2ccc3[nH]ccc3c2)C1`, the composite z-score in test [1] is -0.0141 (inactive); in the test on XIP peptide (Xip251-270), 0.261. The z-score in test [2] was -1.3; in test [3], -4.14 (inactive); in test [4], 0.29 (inactive); in test [5], -0.075 (inactive).

For `CC(C)C[C@@H]1NC(=O)[C@@]23C(=O)N[C@@H](Cc4ccccc4)C2[C@H](C)[C@@]2(C)O[C@H]2C3/C=C/C/C=C\CNC(=O)[C@@H](CC(C)C)NC1=O` (stereo partly specified), the figures for the composite z-score (in test [1]; in the test on XIP peptide (Xip251-270)) were 0.549 (inactive) and 0.414, respectively. In addition, the z-score in test [2] was -0.0432; in test [3] it was -6.77 (inactive); in test [4], -0.0685 (inactive); in test [5], 0.0529 (inactive).

For `COCCOC(=O)N1C(=O)[C@@]2(c3ccccc31)[C@H](C(N)=O)[C@H]1C(=O)O[C@H](c3ccccc3)[C@H](c3ccccc3)N1[C@@H]2c1ccc(OCCO)cc1`, the composite z-score in test [1] was 0.675 (inactive); with XIP peptide (Xip251-270), 0.638. The z-score is 0.0624 in test [2], -4.49 (inactive) in test [3], 0.114 (inactive) in test [4] and -0.0135 (inactive) in test [5].

Turning to `CO[C@H]1O[C@H](CO)[C@@H](OC(=O)Nc2ccc(C(F)(F)F)cc2)[C@H](OC(=O)Nc2ccccc2-c2ccccc2)[C@H]1OC(=O)Nc1ccccc1-c1ccccc1`, the composite z-score in test [1] is 0.844 (inactive); in the test on XIP peptide (Xip251-270), 0.701. The z-score was -1.8 in test [2], -3.72 (inactive) in test [3], 0.83 (inactive) in test [4] and 0.784 (inactive) in test [5].

For the compound `CCCCN1CC=CC23O[C@@H]4C=CCOC(=O)[C@@H]4[C@H]2C(=O)N(CCO)[C@@H]3C1=O` (stereo partly specified), the composite z-score was 0.64 (inactive) in test [1] and -0.964 in the test with XIP peptide (Xip251-270). Moreover, the z-score is 1.12 in test [2], -3.84 (inactive) in test [3], -0.338 (inactive) in test [4] and -0.424 (inactive) in test [5].

As for `C=CCC(OC(C)=O)[C@@H]1[C@@H](N(Cc2cc3ccccc3o2)C(=O)c2ccc(-c3ccccc3)cc2)c2cc(OCCCO)ccc2N1C(=O)c1ccc2ccccc2n1` (stereo partly specified), the composite z-score in test [1] is -0.341 (inactive); in the test with XIP peptide (Xip251-270) it was -0.317. Also, the z-score was -1.49 in test [2], -1.34 (inactive) in test [3], -0.203 (inactive) in test [4] and -0.103 (inactive) in test [5].
